Source: PubChem (National Center for Advancing Translational Sciences (NCATS))
Only some compounds are listed: those with a hit (about 6.2% of all), similar ones and a draw of the others.
Lassa entry inh = qHTS for Inhibitors of binding or entry into cells for Lassa Virus; Lassa virus pseudotype entry inhibition, cell reporter; Potency, µM (doses to about 37.9 µM), for the others: at the highest dose activity change, negative = inhibition, hits mostly inhibitors; 300,000 tested, 1.2% active; calls by dose curve; tested in HEK293 cells; note: potency is the fitted concentration of half-maximal effect; nearly all actives have a fitted effect of over 50% in size
HCMV inh = qHTS Assay for inhibitors of the human cytomegalovirus (HCMV); HFF cells, HCMV-luciferase reporter, 72 h; hits give low values; activity change, negative = inhibition, % at 57.5 µM; 410,000 tested, 4.5% active; in the data active = activity change below about -60%; inconclusive = no clear call, values can overlap the other calls; inactive = above about -39%
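HFF cells seeded 16 h at 37C, treated with compounds, infected with luciferase-reporter HCMV at MOI 1 PFU/cell; luciferase read at 72 h post infection, normalized to buffer-only and Salinomycin controls.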
FMDV antiviral = High Throughput Screening for Foot and Mouth Disease Virus Antivirals | FMDV antiviral cell-based qHTS | Potency, µM (series often up to 57.9 µM), for the others: at the top dose activity change, negative = inhibition, actives largely listed as inhibitors | 410,000 tested, 1.2% active; calls by dose curve; tested in HEK293T cells; note: read-out not given here; potency is the fitted concentration of half-maximal effect; nearly all actives have a fitted effect of over 45% in size
MARV entry inh = qHTS for inhibitors of binding or entry into cells for Marburg Virus; Marburg virus pseudotyped entry inhibition, cell reporter; Potency, µM (titrated, usually from 37.8 µM), for the others: at the highest dose activity change, negative = inhibition, most hits filed as inhibitors; AID 540276, 2011; 300,000 tested, 1.8% active; calls by dose curve; tested in HEK293 cells; note: potency is the fitted concentration of half-maximal effect
Active calls of the source: *; u = inconclusive; x = no result given; [ ] = dose if it differs, or a comment. % is set by controls: 0 for no effect and ±100 for the full control effect.

SMILES | Lassa entry inh | HCMV inh | FMDV antiviral | MARV entry inh
CCOc1cc(/C=C2/NC(=O)N(Cc3ccccc3F)C2=O)ccc1O | -25.0% | -60.6* | -12.9% | 15.8µM*
COc1ccccc1CNc1ncnc2c1c(-c1ccccc1)cn2-c1cccc(C)c1 | -14.1%[46.1 µM] | -60.5* | u | x
O=C1C(Cl)=C(NCCN2CCOCC2)C(=O)c2ncccc21 | x | x | 15.8µM* | x
O=C(NCc1ccccc1)C1=C[C@H](c2csc3ccccc23)C[C@H](OCCCCO)O1 | x | -95.3* | -5.7% | x
c1ccc(CNc2ncnc3scc(-c4cccs4)c23)nc1 | x | -84.1* | 15.8µM* | x
CCn1c2ccc(F)cc2c2nnc(NN)nc21 | -6.6% | -1.4 | -8.5% | -1.9%
Fc1cccc(F)c1-n1c(CN2CCOCC2)csc1=S | x | 2.4 | -20.8% | x
CN1CCN(NC(=O)c2cn(-c3ccccc3)nc2-c2ccc(OC(F)F)cc2)CC1 | 7.1% | -37.7 | -5.1% | 7.08µM*
Nc1cc2[nH]c(=O)c3ccccc3c2cc1Br | 9.4% | 0.9 | -2.0% | u
CCN(CC)CCCN1C(=O)CSC1c1ccc2c(c1)OCO2 (stereo not given) | 10.9% | 28.6 | -11.4% | -4.6%
COc1ccccc1NC(=O)Nc1ccccc1C(N)=O | x | -21.1 | 23.1% | x
CCn1c2ccccc2c2cc(/C=N/NC(=O)c3cc(O)cc(O)c3)ccc21 | u | -16.1 | u | u
CCNC(=O)C1(C)CCN(C(=O)c2cccc(C(F)(F)F)c2)C1 (stereo not given) | x | -0.1 | -15.8% | x
Nc1nncn1C(=O)CCCOc1ccccc1 | 3.8% | 34.4 | 2.6% | 22.2%
Cc1cccc(OCC(=O)Nc2ccncc2)c1C | u | -83.5* | -14.6% | u
COC(=O)C1CCN(C(=O)COC(=O)c2ccc(=O)n(Cc3ccccc3)n2)CC1 | -18.6% | 4.6 | -10.7% | 16.6%
CCOc1cc(/C=C2\CCC/C(=C\c3cc(Cl)c(O)c(OCC)c3)C2=O)cc(Cl)c1O | 8.91µM* | -98.2* | 15.8µM* | 11.2µM*
CCn1c(SCC(=O)NCCc2ccc(Cl)cc2)nnc1-c1cccs1 | -11.9% | 18.5 | -16.5% | -2.1%
C/C(=N\Nc1nc2ccccc2s1)c1ccc(Br)s1 | u | -19.6 | u | u
COc1cccc(CSc2nc3ccccc3cc2C=O)c1 | u | -99.9* | 0.0% | u
CN(C)c1ccc(NC(=O)c2cnsn2)cc1 | 7.08µM* | -6.1 | -58.2% | u
Nc1c(C(=O)C2CC2)sc2nc(-c3ccccc3)cc(C(F)(F)F)c12 | -14.0% | -77.1* | 23.2% | u
O=C(c1ccc(F)cc1)N1CCN(S(=O)(=O)c2ccc3c(c2)OCCO3)CC1 | x | -7.2 | u | x
COc1ccccc1CNC(=S)Nc1ccc(F)cc1 | -39.1%[46.1 µM] | -24.6 | 41.4% | -14.6%[46.1 µM]
Cc1noc(C)c1C(=O)Nc1sc(C)c(-c2ccccc2)c1C#N | 14.0% | -104.2* | 28.2µM* | -1.4%
SMILES | Lassa entry inh | HCMV inh | FMDV antiviral | MARV entry inh
COc1cccc(C(=O)Nc2ccc(NC(=O)C(C)(C)C)cn2)c1 | 7.08µM* | 7.1 | -69.2% | 12.6µM*
O=C(Cc1csc(NC(=O)Nc2cccc(Cl)c2)n1)NCc1ccccn1 | -10.0% | 39.0 | 7.9% | u
O=C(NC1CCCC1)C(c1ccccn1)N(Cc1ccc(F)cc1)C(=O)c1csnn1 (stereo not given) | -2.4%[46.1 µM] | -14.9 | -17.8% | -8.8%[46.1 µM]
COc1ccc(/C=C2\SC(=S)N(CCCC(=O)N3CCOCC3)C2=O)cc1 | -23.0% | u | -18.2% | u
Cn1cc(SCC(=O)Nc2ccc3c(c2)OCO3)c2ccccc21 | x | 16.9 | 8.2% | x
CCOc1ccccc1N1CC(O)=C(c2nc3ccccc3s2)C1=N | u | -8.1 | x | 5.8µM*
[N-]=[N+]=NC(c1ccccc1)C(NC(=O)c1cc(C(F)(F)F)cc(C(F)(F)F)c1)c1ccccc1 (stereo not given) | x | u | 25.1µM* | x
Cc1cccc(OCC(=O)Nc2ncn[nH]2)c1C | x | -21.8 | 35.8% | x
